Source: PubChem (Johns Hopkins Ion Channel Center)
Most compounds without a hit are left out; they make up all but 2.3% or so of the library.
CHT inh: human CHT choline transport inhibition | Q9GZV3 | CHT-expressing cells, membrane potential dye, choline response; hits give low values | B-score at 10 µM | actives 0.86% (n = 310,000);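 active means B-score over 3 SD under the library average, and starting fluorescence ratio not unusually high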;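 further: choline stimulus applied at its EC90 after an EC20 pre-addition; B-score computed on integrated fluorescence ratio after choline addition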
TMEM16A inh: mouse TMEM16A channel inhibition, primary screen; Q8BHY3; HEK293 TMEM16A/YFP iodide influx fluorescence, ionomycin; normalized B-score (activity score, 25-100; higher = stronger inhibition) at 10 µM; actives 1.2% (n = 310,000); AID 588511;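 active means ratio plate-corrected score three or more library SD toward inhibition, starting fluorescence score within five deviations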;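 further: score derived from kinetic fluorescence span divided by baseline fluorescence per well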
Target sequence (Q8BHY3 whole entry, looked up): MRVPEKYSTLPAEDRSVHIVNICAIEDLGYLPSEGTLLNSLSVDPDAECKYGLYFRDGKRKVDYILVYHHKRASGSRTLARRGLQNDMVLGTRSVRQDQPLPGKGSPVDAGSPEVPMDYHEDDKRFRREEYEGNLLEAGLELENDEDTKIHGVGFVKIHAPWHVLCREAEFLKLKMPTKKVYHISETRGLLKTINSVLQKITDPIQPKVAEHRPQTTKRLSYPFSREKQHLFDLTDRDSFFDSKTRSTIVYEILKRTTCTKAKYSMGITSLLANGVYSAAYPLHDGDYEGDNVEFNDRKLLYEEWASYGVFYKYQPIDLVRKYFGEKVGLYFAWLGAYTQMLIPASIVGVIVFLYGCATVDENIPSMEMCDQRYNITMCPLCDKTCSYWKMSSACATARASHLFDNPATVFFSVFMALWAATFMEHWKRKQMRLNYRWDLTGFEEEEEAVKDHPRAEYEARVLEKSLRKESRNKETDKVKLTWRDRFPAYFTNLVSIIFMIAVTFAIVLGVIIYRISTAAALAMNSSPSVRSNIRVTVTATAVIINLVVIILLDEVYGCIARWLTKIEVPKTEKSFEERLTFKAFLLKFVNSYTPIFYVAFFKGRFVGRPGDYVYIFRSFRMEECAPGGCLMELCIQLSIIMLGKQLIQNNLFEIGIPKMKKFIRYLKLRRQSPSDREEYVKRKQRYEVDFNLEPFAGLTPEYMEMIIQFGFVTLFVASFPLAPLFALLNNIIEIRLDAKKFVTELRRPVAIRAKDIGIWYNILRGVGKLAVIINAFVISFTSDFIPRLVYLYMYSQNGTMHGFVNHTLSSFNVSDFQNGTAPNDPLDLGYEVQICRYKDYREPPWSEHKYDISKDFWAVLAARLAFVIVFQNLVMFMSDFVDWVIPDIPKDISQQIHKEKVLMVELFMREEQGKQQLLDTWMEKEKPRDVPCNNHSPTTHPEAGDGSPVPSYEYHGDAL
CHT allo act: allosterically activates the human high affinity choline transporter; Q9GZV3; CHT-expressing cells, membrane potential dye, choline EC20; hits give high values; LV-AA mutant CHT in HEK293 cells; B-score at 10 µM; actives 0.49% (n = 310,000); AID 488977;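 active means initial fluorescence not abnormally high and integrated response B-score, plate-corrected, over 3 SD above library mean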
TMEM16A act: activates or potentiates the mouse TMEM16A chloride channel; Q8BHY3; HEK293 TMEM16A/YFP-H148Q/I152L, iodide quench fluorescence; hits give low values; B-score at 10 µM; actives 0.3% (n = 340,000); AID 623877;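 active means fluorescence-ratio B-score plate-corrected deviation score at least 3 library SD below zero, with starting fluorescence score within 5 deviations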;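 further: channel opened by trigger with iodide after compound preincubation; score built on the fluorescence ratio of max minus min over baseline; more negative score means more quench and so TMEM16A activation or potentiation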
CHT inh conf: human CHT inhibition, confirmatory screen. shares compounds with CHT inh. CHT-expressing cells, choline membrane potential dye; LV-to-AA substituted CHT, HEK293 cells. CHT activity remaining % of control (hits give low values), % at 10 µM. actives 70% (n = 2,400). AID 493221;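 active means choline transporter activity left, mean of duplicates at 10 µM, below buffer-only control mean minus 3 SD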;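 further: depolarization triggered by choline at its EC90 following an EC20 pre-addition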
HEK293 MPD ctr: CHT inhibitor counter-screen hit in parental HEK293 cells; shares compounds with CHT inh; membrane potential dye, choline response; active = decrease or increase beyond buffer ±3SD; membrane potential ratio readout (active if shifted either direction beyond buffer ±3SD; no single direction) at 10 µM; actives 4% (n = 2,400);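 further: parental cells lack the transporter so any hit is non-specific; ratio is peak minus trough fluorescence over baseline after EC90 choline challenge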
Large screens that a line does not name were inactive (follow-up assays come after a bar, where shown).

Cc1cc(C)c(C(=O)Cn2nc(C)c([N+](=O)[O-])c2C)cc1C	none
CC(=O)Nc1cc(NC(C)=O)cc(C(=O)OC(C)C(=O)Nc2ccc(S(=O)(=O)N3CCCC3)cc2)c1 (centres undefined)	CHT inh -4.95 | CHT inh conf 44.8% | HEK293 MPD ctr inactive
CCCC1=[N+](CC)CCn2c(C)ccc21	none
CC(C)CCNC(=O)c1onc(CSc2ccc(F)cc2)c1C(=O)NCCC(C)C	none
Oc1ccc(Nc2ccnc3cc(Cl)ccc23)cc1	none
O=C(Cn1ncc2c3ccccc3n(Cc3ccccc3)c2c1=O)NCCN1CCOCC1	CHT inh -14.8 | CHT inh conf 6.6% | HEK293 MPD ctr inactive
Cc1ccc(NC(=O)c2ccco2)c(NC(=O)c2ccc(Cl)cc2)c1	none
COc1ccccc1NC(=O)CCCCCN1C(=O)c2cccc([N+](=O)[O-])c2C1=O	none
COc1ccc(NC(=O)Nc2cccc3c2O[C@H](CN(C)C(=O)Nc2ccc4c(c2)OCO4)[C@@H](C)CN([C@H](C)CO)C3=O)cc1	none (no result: CHT inh, TMEM16A inh, CHT allo act)
O=C(NCc1ccccc1)[C@@H]1C[C@H]1[C@@H](NP(=O)(c1ccccc1)c1ccccc1)c1ccccc1	none
CCOC(=O)c1cnc2c(C)cc(Cl)cc2c1N1CCN(C)CC1	CHT inh -6.4 | CHT inh conf 34% | HEK293 MPD ctr inactive
CCCn1c(=N)n(CC(O)COc2cccc(C)c2)c2ccccc21 (centres undefined)	CHT inh -5.3 | CHT inh conf inactive | HEK293 MPD ctr inactive
Cc1c(N(C)S(=O)(=O)c2cccc(C(=O)NC(C)C)c2)c(=O)n(-c2ccccc2)n1C	none
CCc1nc(CNC(=O)C2CCC(=O)N(Cc3cccc(OC)c3)C2)no1 (centres undefined)	none
OCCCNc1cc(-c2ccccc2)nc2cc(-c3ccc(F)cc3)nn12	none
CC(=O)Nc1ccc(S(=O)(=O)Nc2nc3ccccc3nc2Nc2ccc(N)cc2)cc1	CHT inh -5.1 | CHT inh conf 67% | HEK293 MPD ctr inactive
O=S(=O)(NC1CCCCC1N1CCCCC1)c1ccccc1 (centres undefined)	none
CCCn1c2ccccc2c2cnn(CC(=O)NCCCN3CCN(c4ccccc4)CC3)c(=O)c21	CHT inh -9.93 | CHT inh conf 22.9% | HEK293 MPD ctr inactive
Cc1cc(Cl)ccc1NC(=O)CN(C)C1=NS(=O)(=O)c2ccccc21	none (no result: CHT inh, TMEM16A inh, CHT allo act)
O=C(CN1CCN(Cc2ccccc2Cl)C1=O)NC1CCCCCCC1	CHT inh -5.2 | CHT inh conf inactive | HEK293 MPD ctr inactive
O=[N+]([O-])c1cc([N+](=O)[O-])c2cccnc2c1Oc1ccccc1O	CHT inh -6.96 | CHT inh conf 45.1% | HEK293 MPD ctr inactive
COc1cccc(NC(=O)NC2CCN(CC(=O)Nc3ccccc3[N+](=O)[O-])CC2)c1	none
CCOc1ccc(-n2c(=O)c3sccc3n(CC(=O)NCCc3ccc(OC)c(OC)c3)c2=O)cc1	none
CCC(CC)Nc1ccc(C(CC(N)=O)NC(=O)c2ccccc2)cc1[N+](=O)[O-] (centres undefined)	CHT inh -5.1 | CHT inh conf 41% | HEK293 MPD ctr inactive
O=C(NNC(=S)NC(=O)c1sc2ccccc2c1Cl)c1ccc(Cl)cc1	CHT inh -7.33, TMEM16A inh 100, TMEM16A act -9.3 | CHT inh conf 32.5% | HEK293 MPD ctr inactive
Cc1ccc(OCC(O)CNC2CCCC2)c(C)c1 (centres undefined)	none
O=C(c1cccc(F)c1)N1CCCC(C(=O)N2CCCCCC2)C1 (centres undefined)	none
O=C(Cc1cccc2ccccc12)OCn1nnc2ccccc2c1=O	none
COc1ccc(-c2sc(Nc3ccccc3)n[n+]2-c2ccccc2)cc1Br	none
CCOC(=O)C1CCN(c2c(NCCC(C)C)c(=O)c2=O)CC1	CHT inh -6.43 | CHT inh conf inactive | HEK293 MPD ctr inactive
O=C(NNS(=O)(=O)c1ccccc1[N+](=O)[O-])c1cc2ccccc2cc1O	CHT inh -7.26 | CHT inh conf 62.3% | HEK293 MPD ctr inactive
Cc1ccc(-c2nn3c(C)nnc3s2)cc1NC(=O)C(C)C	none
